TLR9-MyD88 inh: blocks human TLR9 binding to MyD88. inhibition, % at 4.98 µM. CHO BLA complementation TLR9-MyD88, CCF4 FRET ratio. 340,000 tested, 0.21% active;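 active = inhibition above the mean over all tested compounds plus 3 SD, cut at about 21% in these data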
Target sequence (Q99836 whole entry, looked up): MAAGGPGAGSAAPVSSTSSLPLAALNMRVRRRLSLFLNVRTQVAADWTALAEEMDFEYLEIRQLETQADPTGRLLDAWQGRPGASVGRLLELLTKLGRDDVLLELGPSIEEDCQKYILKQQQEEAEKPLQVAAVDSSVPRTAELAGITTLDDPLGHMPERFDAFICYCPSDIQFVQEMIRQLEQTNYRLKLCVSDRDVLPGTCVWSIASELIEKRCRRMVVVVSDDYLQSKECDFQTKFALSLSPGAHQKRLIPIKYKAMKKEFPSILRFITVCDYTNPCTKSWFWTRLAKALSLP
Target sequence (Q9NR96 whole entry, looked up): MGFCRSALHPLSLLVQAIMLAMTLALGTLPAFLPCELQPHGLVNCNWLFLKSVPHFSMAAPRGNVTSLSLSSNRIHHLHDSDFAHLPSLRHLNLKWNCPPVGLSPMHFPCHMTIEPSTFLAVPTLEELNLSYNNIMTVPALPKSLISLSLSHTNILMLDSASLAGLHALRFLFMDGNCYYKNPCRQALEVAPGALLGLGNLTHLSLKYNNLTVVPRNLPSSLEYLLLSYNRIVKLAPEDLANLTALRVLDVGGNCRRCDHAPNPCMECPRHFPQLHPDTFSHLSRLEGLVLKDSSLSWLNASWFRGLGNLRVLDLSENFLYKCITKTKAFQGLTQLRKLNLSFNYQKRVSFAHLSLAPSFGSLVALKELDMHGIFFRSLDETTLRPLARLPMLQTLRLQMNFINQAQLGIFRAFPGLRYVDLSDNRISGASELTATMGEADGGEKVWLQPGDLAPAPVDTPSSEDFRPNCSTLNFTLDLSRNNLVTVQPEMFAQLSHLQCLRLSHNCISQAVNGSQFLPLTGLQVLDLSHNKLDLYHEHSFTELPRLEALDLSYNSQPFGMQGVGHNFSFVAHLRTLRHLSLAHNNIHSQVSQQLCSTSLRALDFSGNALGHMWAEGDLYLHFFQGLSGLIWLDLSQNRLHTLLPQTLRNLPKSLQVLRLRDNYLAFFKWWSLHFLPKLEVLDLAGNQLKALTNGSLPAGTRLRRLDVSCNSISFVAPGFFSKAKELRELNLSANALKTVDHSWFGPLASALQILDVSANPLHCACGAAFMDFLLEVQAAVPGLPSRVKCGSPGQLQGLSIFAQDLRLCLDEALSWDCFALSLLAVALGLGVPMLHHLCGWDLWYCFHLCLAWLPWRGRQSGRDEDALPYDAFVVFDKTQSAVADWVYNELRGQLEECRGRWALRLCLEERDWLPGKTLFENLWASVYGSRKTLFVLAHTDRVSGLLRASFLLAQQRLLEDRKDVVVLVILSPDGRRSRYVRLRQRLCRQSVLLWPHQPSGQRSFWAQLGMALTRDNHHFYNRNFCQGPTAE
NPR2 activator: GC-B (human) receptor activation | 370,000 tested, 0.11% active | activation, % at 10 µM | P20594 | HEK293-GC-B cells, CNP EC30, cGMP TR-FRET; 0% at EC30 CNP, 100% saturating CNP;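 active = activation at 10 µM reaching about 35% in either raw or pattern-adjusted values, limit read from the data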
NPR1 activator: GC-A (human) enzyme activation | P16066 | HEK293 GC-A cells, cGMP TR-FRET, EC30 ANP; 0% at EC30 ANP, 100% saturating ANP | activation, % at 10 µM | 370,000 tested, 0.14% active; in the data active = activation above about 40%
TLR4 MyD88 comp: blocks binding of human TLR4 to MyD88. inhibition, % at 8.4 µM. O00206+Q99836. HeLa CL3-4 TLR4/MyD88 BLA complementation, FRET ratio. 200,000 tested, 0.18% active; in the data active = inhibition above about 25%
NOD2 RIPK2 PPI: inhibitors of human NOD2-RIPK2 interaction; CHO BLA complementation NOD2-RIPK2, CCF4 ratio; 360,000 tested, 0.38% active; inhibition, % at 4.98 µM; in the data active = inhibition above about 21%
Neddylation inh: inhibitors of human cullin neddylation. P61081+Q13564. 360,000 tested, 0.58% active. TR-FRET cullin neddylation, biochemical. inhibition, % at 25 µM; in the data active = inhibition above about 36%
TLR4 MyD88 cnf: TLR4-MyD88 interaction inhibition confirmed. shares compounds with TLR4 MyD88 comp. HeLa CL3-4 BLA complementation, CCF4 FRET ratio. inhibition, % at 8.4 µM. 350 tested, 50% active;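 active = mean inhibition across three repeat runs above about 25% carried over from the earlier screen, limit read from the data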
BLA inhibitor ct: beta-lactamase inhibition flagged in TLR4-MyD88 counter-screen. shares compounds with TLR4 MyD88 comp. HeLa BLA reporter, CCF4 FRET ratio. inhibition, % at 8.4 µM. 350 tested, 63% active. AID 1237;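 active = mean inhibition over three repeats above about 26% taken from the earlier screen, limit read from the data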;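 also: HeLa cells stably expressing beta-lactamase reporter as counterscreen for TLR4-MyD88 inhibitors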
TLR9-MyD88 conf: confirmation of human TLR9-MyD88 binding inhibitors; shares compounds with TLR9-MyD88 inh; CHO TLR9/MyD88 BLA complementation, CCF4 FRET ratio; inhibition, % at 4.98 µM; 680 tested, 51% active; AID 540250;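 active = mean inhibition across three repeats above about 21% taken from the earlier screen, limit read from the data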;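 also: blue over green emission ratio reports constitutive TLR9 MyD88 association via BLA complementation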
BLA counter-1: non-selective beta-lactamase inhibitors in TLR9-MyD88 counter-screen; 680 tested, 7% active; AID 540251; shares compounds with TLR9-MyD88 inh; CHO-BLA cells, CCF4 FRET ratio, BLA reporter; inhibition, % at 4.98 µM;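 active = mean inhibition above a 50% cutoff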;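 also: counterscreen of TLR9-MyD88 hits on CMV-driven BLA in CHO-K1 cells; higher means less blue over green ratio so more BLA blockade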
TLR9 CHO tox: CHO cell toxicity counter-screen for TLR9-MyD88 inhibitors | AID 588336 | shares compounds with TLR9-MyD88 inh | 680 tested, 39% active | TLR9-MyD88 CHO cells cytotoxicity, luminescence | inhibition, % at 4.98 µM; in the data active = inhibition above about 11%
NOD2 RIPK2 conf: NOD2-RIPK2 interaction inhibition confirmed; shares compounds with NOD2 RIPK2 PPI; CHO cells, NOD2-RIPK2 BLA complementation, CCF4 FRET; inhibition, % at 4.98 µM; 1,200 tested, 70% active;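 active = mean inhibition across replicates above a set limit taken from the earlier primary screen, cut at about 21% in these data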
BLA counter-2: counter-screen for NOD2-RIPK2 interaction inhibitors: BLA reporter; inhibition, % at 4.98 µM; 1,200 tested, 57% active; CHO BLA reporter, CCF4 FRET ratio, counterscreen; shares compounds with NOD2 RIPK2 PPI; AID 624371;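 active = mean inhibition above the low-control mean inhibition plus three low-control SD, cut at about 11% in these data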
Of the large screens only hits and unclear results are named; the others gave an inactive call (follow-up assays come after a bar, where shown). Shown are actives, neighbours in structure and some others; about 1.2% of the full set was active somewhere.

CCCOc1ccc(NC(=O)C2CC(=O)N/C(=N/N=C(\C)CCc3ccc4c(c3)OCO4)S2)cc1 (configuration not stated)	none
CCOC(=O)c1n[nH]n2c1nc(=O)c1ccccc12	none (not shown: TLR4 MyD88 comp, Neddylation inh)
CC(C)CN(C(=O)COC(=O)c1cccc2ccccc12)c1c(N)n(Cc2ccccc2)c(=O)[nH]c1=O	none (no result: TLR4 MyD88 comp)
Cn1c(-c2c(N)n(CCCc3ccccc3)c3nc4ccccc4nc23)nc2ccccc21	TLR9-MyD88 inh 32, TLR4 MyD88 comp 48, NOD2 RIPK2 PPI 58 (not shown: Neddylation inh) | TLR4 MyD88 cnf 54 | BLA inhibitor ct 86 | TLR9-MyD88 conf 62 | BLA counter-1 63 | TLR9 CHO tox inactive | NOD2 RIPK2 conf 79 | BLA counter-2 80
COc1ccccc1NC(=O)c1sc2nc(-c3ccco3)ccc2c1N	TLR9-MyD88 inh 42, TLR4 MyD88 comp 26, NOD2 RIPK2 PPI 34 (not shown: NPR2 activator, NPR1 activator, Neddylation inh) | TLR4 MyD88 cnf inactive | BLA inhibitor ct 51 | TLR9-MyD88 conf 34 | BLA counter-1 inactive | TLR9 CHO tox inactive
COc1cc2nc(/C=C/c3ccc(N(C)C)cc3)sc2cc1SC	TLR9-MyD88 inh 32, TLR4 MyD88 comp 64, NOD2 RIPK2 PPI 41 | TLR4 MyD88 cnf 65 | BLA inhibitor ct 96 | TLR9-MyD88 conf 53 | BLA counter-1 59 | TLR9 CHO tox inactive | NOD2 RIPK2 conf 78 | BLA counter-2 82
COC(=O)[C@]12C[C@H](CC(=O)NCc3cccc4ccccc34)C(=O)N(Cc3ccco3)C1=C[C@H](C(C)(C)C)O[C@@H]2C	none (no result: TLR9-MyD88 inh, TLR4 MyD88 comp, NOD2 RIPK2 PPI, Neddylation inh)
CCN(CC)c1ccc(-c2nc3cnccn3c2NC2CCCC2)cc1	TLR9-MyD88 inh 36, TLR4 MyD88 comp 52, NOD2 RIPK2 PPI 22 (not shown: Neddylation inh) | TLR4 MyD88 cnf 31 | BLA inhibitor ct 61 | TLR9-MyD88 conf 37 | BLA counter-1 inactive | TLR9 CHO tox inactive | NOD2 RIPK2 conf 56 | BLA counter-2 66
C=CCC12C=C(OC)C(=O)C(C1=O)C1c3ccccc3CC12 (configuration not stated)	none (no result: TLR9-MyD88 inh, TLR4 MyD88 comp, NOD2 RIPK2 PPI, Neddylation inh)
Cc1cc(C)c2c(N)c(C(=O)c3ccc(Cl)cc3)sc2n1	none
Nc1ccc2c(C(F)(F)F)cc(=O)oc2c1	TLR9-MyD88 inh 55, TLR4 MyD88 comp 49, NOD2 RIPK2 PPI 51 | TLR4 MyD88 cnf 41 | BLA inhibitor ct 66 | TLR9-MyD88 conf 36 | BLA counter-1 inactive | TLR9 CHO tox inactive | NOD2 RIPK2 conf 64 | BLA counter-2 68
O=C1c2cccc3c(N4CCCCC4)ccc(c23)C(=O)N1c1cccc(O)c1	TLR9-MyD88 inh 42, TLR4 MyD88 comp 50, NOD2 RIPK2 PPI 54 | TLR4 MyD88 cnf 35 | BLA inhibitor ct 55 | TLR9-MyD88 conf 35 | BLA counter-1 inactive | TLR9 CHO tox 11 | NOD2 RIPK2 conf 61 | BLA counter-2 68
CCCCN1C(=O)N2Cc3ccc(C)cc3C2CS1(=O)=O (configuration not stated)	none (no result: TLR9-MyD88 inh, TLR4 MyD88 comp, NOD2 RIPK2 PPI, Neddylation inh)
COc1ccc(S(=O)(=O)N(C)C[C@@H]2OCCCC[C@@H](C)Oc3ccc(NS(=O)(=O)c4cccs4)cc3C(=O)N([C@H](C)CO)C[C@@H]2C)cc1	none (no result: TLR4 MyD88 comp)
O=S(=O)(c1ccc(Br)c2nsnc12)N1CCOCC1	TLR9-MyD88 inh 27, TLR4 MyD88 comp 56, NOD2 RIPK2 PPI 56 | TLR4 MyD88 cnf 54 | BLA inhibitor ct 76 | TLR9-MyD88 conf inactive | BLA counter-1 inactive | TLR9 CHO tox 14 | NOD2 RIPK2 conf 54 | BLA counter-2 20
C=CCN1C(=O)c2cccc3c(N4CCCCC4)ccc(c23)C1=O	TLR4 MyD88 comp 51, NOD2 RIPK2 PPI 22 | TLR4 MyD88 cnf 36 | BLA inhibitor ct 61 | NOD2 RIPK2 conf 61 | BLA counter-2 64
COc1ccc(-c2ccc3c(N)c(C(=O)c4cccc(OC)c4)sc3n2)cc1	TLR4 MyD88 comp 31, NOD2 RIPK2 PPI 25 | TLR4 MyD88 cnf 28 | BLA inhibitor ct 57 | NOD2 RIPK2 conf 45 | BLA counter-2 56
Cc1ccc(S(=O)(=O)N2c3ccccc3OC(C(=O)OC(C)(C)C)(C(=O)OC(C)(C)C)C2CC(=O)c2ccccc2)cc1 (configuration not stated)	none (no result: TLR9-MyD88 inh, TLR4 MyD88 comp)
COc1ccc2cc(CN(Cc3cccs3)Cc3nnnn3Cc3ccccc3)c(=O)[nH]c2c1	none
Cn1c(-c2c(N)n(CCc3ccccc3)c3nc4ccccc4nc23)nc2ccccc21	TLR9-MyD88 inh 61, TLR4 MyD88 comp 69, NOD2 RIPK2 PPI 69 (not shown: Neddylation inh) | TLR4 MyD88 cnf 51 | BLA inhibitor ct 84 | TLR9-MyD88 conf 55 | BLA counter-1 56 | TLR9 CHO tox inactive | NOD2 RIPK2 conf 73 | BLA counter-2 75
CCOC(=O)c1ccc(NC(=O)Cn2ncc(Cl)c(Cl)c2=O)cc1	TLR9-MyD88 inh 27, NPR1 activator 61, TLR4 MyD88 comp 27, NOD2 RIPK2 PPI 52 | TLR4 MyD88 cnf 37 | BLA inhibitor ct inactive | TLR9-MyD88 conf 24 | BLA counter-1 inactive | TLR9 CHO tox 99 | NOD2 RIPK2 conf 65 | BLA counter-2 14
CCN1/C(=C/C=C/c2oc3ccc(-c4ccccc4)cc3[n+]2CC)Oc2ccc(-c3ccccc3)cc21	TLR9-MyD88 inh 25, TLR4 MyD88 comp 40, NOD2 RIPK2 PPI 47 | TLR4 MyD88 cnf 35 | BLA inhibitor ct 57 | TLR9-MyD88 conf 25 | BLA counter-1 inactive | TLR9 CHO tox 69 | NOD2 RIPK2 conf 67 | BLA counter-2 57
Cn1c(NC(=O)c2ccccc2)nc(Cc2ccccc2)c1-c1ccccc1	none (no result: TLR9-MyD88 inh, TLR4 MyD88 comp, NOD2 RIPK2 PPI, Neddylation inh)
CCN(CC)c1ccc2cc(-c3nnc(-c4ccc(Br)cc4)o3)c(=O)oc2c1	none (no result: TLR9-MyD88 inh, NPR2 activator, NPR1 activator, NOD2 RIPK2 PPI, Neddylation inh)
